PubChem BioAssay AID1159580 (chemical genetic matrix, 2015)
In all, about 5,500 compounds went through this assay and about 2,000 (36%) were called active. About 18% were inconclusive and are not listed. No stated cut-off is given here; in the data, active means normalized growth mostly below about 0.91 (no sharp cut-off); inconclusive means no clear call, values can overlap the other calls; inactive means mostly above about 0.92. This is one part of the list.

Assay: chemical genetic growth profiling, strain panel (AID 1159580);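 further: tested at 20 µM; growth read once vehicle control cultures reached saturation at 30 °C; 1 = growth at the plate median or of vehicle wells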
Details: growth OD

Measured: normalized growth

CNC(=O)O/N=C(\C)SC
inactive: S. cerevisiae deletion strains, locus YJR075W, strain HOC1, stronger effect = lower value 0.99 | S. cerevisiae deletion strains, locus YKL009W, strain mrt4, stronger effect = lower value 1.02 | S. cerevisiae deletion strains, locus YKL068W, stronger effect = lower value 0.986 | S. cerevisiae deletion strains, locus YKL085W, strain MDH1 (second series), stronger effect = lower value 0.985 | S. cerevisiae deletion strains, locus YKL085W, strain MDH1, stronger effect = lower value 0.985 | S. cerevisiae deletion strains, locus YKL160W, strain elf1, stronger effect = lower value 1 | S. cerevisiae deletion strains, locus YKL190W, strain CNB1, stronger effect = lower value 1 | S. cerevisiae deletion strains, locus YKR001C, strain vps1, stronger effect = lower value 0.999 | S. cerevisiae deletion strains, locus YKR026C, strain gcn3, stronger effect = lower value 0.999 | S. cerevisiae deletion strains, locus YKR091W, strain srl3, stronger effect = lower value 1 | S. cerevisiae deletion strains, locus YLL001W, strain dnm1, stronger effect = lower value 1 | S. cerevisiae deletion strains, locus YLL026W, stronger effect = lower value 1 | S. cerevisiae deletion strains, locus YLL041C, strain sdh2, stronger effect = lower value 0.999 | S. cerevisiae deletion strains, locus YLR027C, strain aat2, stronger effect = lower value 0.987 | S. cerevisiae deletion strains, locus YLR039C, strain RIC1, stronger effect = lower value 1.01 | S. cerevisiae deletion strains, locus YLR058C, strain SHM2, stronger effect = lower value 1.01 | S. cerevisiae deletion strains, locus YLR102C, strain apc9, stronger effect = lower value 0.99 | S. cerevisiae deletion strains, locus YLR113W, strain HOG1, stronger effect = lower value 1.01 | S. cerevisiae deletion strains, locus YLR221C, strain rsa3, stronger effect = lower value 1 | S. cerevisiae deletion strains, locus YLR258W, strain gsy2, stronger effect = lower value 0.994 | S. cerevisiae deletion strains, locus YLR262C, strain YPT6 (second series), stronger effect = lower value 1.03 | S. cerevisiae deletion strains, locus YLR262C, strain YPT6, stronger effect = lower value 1.05 | S. cerevisiae deletion strains, locus YLR268W, strain sec22, stronger effect = lower value 0.994 | S. cerevisiae deletion strains, locus YLR320W, strain mms22, stronger effect = lower value 0.995 | S. cerevisiae deletion strains, locus YLR330W, strain CHS5, stronger effect = lower value 1.01 | S. cerevisiae deletion strains, locus YLR342W, strain FKS1 (second series), stronger effect = lower value 1.02 | S. cerevisiae deletion strains, locus YLR342W, strain FKS1, stronger effect = lower value 0.997 | S. cerevisiae deletion strains, locus YLR357W, strain rsc2, stronger effect = lower value 0.983 | S. cerevisiae deletion strains, locus YLR370C, strain arc18, stronger effect = lower value 1 | S. cerevisiae deletion strains, locus YLR371W, strain rom2, stronger effect = lower value 0.98 | S. cerevisiae deletion strains, locus YLR384C, strain iki3, stronger effect = lower value 1 | S. cerevisiae deletion strains, locus YLR418C, strain cdc73, stronger effect = lower value 1.01 | S. cerevisiae deletion strains, locus YML016C, strain PPZ1, stronger effect = lower value 1.01 | S. cerevisiae deletion strains, locus YML032C, strain rad52, stronger effect = lower value 0.981 | S. cerevisiae deletion strains, locus YML120C, strain ndi1, stronger effect = lower value 1.01 | S. cerevisiae deletion strains, locus YML124C, strain tub3, stronger effect = lower value 0.978 | S. cerevisiae deletion strains, locus YMR058W, strain fet3, stronger effect = lower value 1 | S. cerevisiae deletion strains, locus YMR078C, strain ctf18, stronger effect = lower value 0.985 | S. cerevisiae deletion strains, locus YMR125W, strain sto1, stronger effect = lower value 0.999 | S. cerevisiae deletion strains, locus YMR129W, stronger effect = lower value 0.999 | S. cerevisiae deletion strains, locus YMR205C, strain PFK2, stronger effect = lower value 1.01 | S. cerevisiae deletion strains, locus YMR223W, strain ubp8, stronger effect = lower value 0.991 | S. cerevisiae deletion strains, locus YMR231W, strain pep5, stronger effect = lower value 0.982 | S. cerevisiae deletion strains, locus YMR263W, strain SAP30, stronger effect = lower value 1.02 | S. cerevisiae deletion strains, locus YMR307W, strain GAS1, stronger effect = lower value 1.02 | S. cerevisiae deletion strains, locus YNL067W, strain RPL9B, stronger effect = lower value 1.01 | S. cerevisiae deletion strains, locus YNL071W, strain lat1, stronger effect = lower value 1.01 | S. cerevisiae deletion strains, locus YNL128W, strain TEP1, stronger effect = lower value 1.01 | S. cerevisiae deletion strains, locus YNL153C, strain GIM3, stronger effect = lower value 0.996 | S. cerevisiae deletion strains, locus YNL183C, strain NPR1, stronger effect = lower value 0.997 | S. cerevisiae deletion strains, locus YNL209W, strain ssb2, stronger effect = lower value 0.996 | S. cerevisiae deletion strains, locus YNL233W, strain BNI4, stronger effect = lower value 1.03 | S. cerevisiae deletion strains, locus YNL248C, strain rpa49, stronger effect = lower value 1 | S. cerevisiae deletion strains, locus YNL250W, strain rad50, stronger effect = lower value 0.974 | S. cerevisiae deletion strains, locus YNL271C, strain bni1, stronger effect = lower value 0.991 | S. cerevisiae deletion strains, locus YNL298W, strain CLA4, stronger effect = lower value 0.988 | S. cerevisiae deletion strains, locus YNL307C, strain MCK1, stronger effect = lower value 0.981 | S. cerevisiae deletion strains, locus YNL322C, strain KRE1 (second series), stronger effect = lower value 0.995 | S. cerevisiae deletion strains, locus YNL322C, strain KRE1, stronger effect = lower value 1.01 | S. cerevisiae deletion strains, locus YNR049C, strain mso1, stronger effect = lower value 0.998 | S. cerevisiae deletion strains, locus YNR052C, strain pop2, stronger effect = lower value 0.988 | S. cerevisiae deletion strains, locus YOL006C, strain TOP1, stronger effect = lower value 1.07 | S. cerevisiae deletion strains, locus YOL012C, strain htz1 0.858 | S. cerevisiae deletion strains, locus YOL147C, strain pex11, stronger effect = lower value 0.976 | S. cerevisiae deletion strains, locus YOR001W, strain rrp6, stronger effect = lower value 0.989 | S. cerevisiae deletion strains, locus YOR061W, strain CKA2, stronger effect = lower value 1.01 | S. cerevisiae deletion strains, locus YOR069W, strain VPS5, stronger effect = lower value 1 | S. cerevisiae deletion strains, locus YOR070C, strain gyp1, stronger effect = lower value 0.995 | S. cerevisiae deletion strains, locus YOR080W, strain dia2, stronger effect = lower value 0.996 | S. cerevisiae deletion strains, locus YOR083W, strain WHI5, stronger effect = lower value 1 | S. cerevisiae deletion strains, locus YOR106W, strain vam3, stronger effect = lower value 1.01 | S. cerevisiae deletion strains, locus YOR136W, strain idh2, stronger effect = lower value 0.978 | S. cerevisiae deletion strains, locus YOR144C, strain elg1, stronger effect = lower value 0.977 | S. cerevisiae deletion strains, locus YOR184W, strain ser1, stronger effect = lower value 0.993 | S. cerevisiae deletion strains, locus YOR231W, strain MKK1, stronger effect = lower value 1.05 | S. cerevisiae deletion strains, locus YOR265W, strain rbl2, stronger effect = lower value 1.02 | S. cerevisiae deletion strains, locus YOR270C, strain vph1, stronger effect = lower value 1.02 | S. cerevisiae deletion strains, locus YOR290C, strain snf2, stronger effect = lower value 0.981 | S. cerevisiae deletion strains, locus YOR316C, strain cot1, stronger effect = lower value 0.983 | S. cerevisiae deletion strains, locus YPL051W, strain arl3, stronger effect = lower value 1.02 | S. cerevisiae deletion strains, locus YPL055C, strain LGE1, stronger effect = lower value 1.03 | S. cerevisiae deletion strains, locus YPL078C, strain atp4, stronger effect = lower value 0.997 | S. cerevisiae deletion strains, locus YPL106C, strain sse1, stronger effect = lower value 0.982 | S. cerevisiae deletion strains, locus YPL240C, strain hsp82, stronger effect = lower value 0.998 | S. cerevisiae deletion strains, locus YPL241C, strain CIN2, stronger effect = lower value 1 | S. cerevisiae deletion strains, locus YPL256C, strain CLN2, stronger effect = lower value 1.05 | S. cerevisiae deletion strains, locus YPR119W, strain clb2, stronger effect = lower value 0.985 | S. cerevisiae deletion strains, locus YPR141C, strain kar3, stronger effect = lower value 0.989 | S. cerevisiae deletion strains, locus YPR163C, strain tif3, stronger effect = lower value 0.976 | S. cerevisiae deletion strains, locus YPR167C, strain met16, stronger effect = lower value 0.986 | S. cerevisiae deletion strains, strain wtn01, stronger effect = lower value 0.997 | S. cerevisiae strains, strain wild type, stronger effect = lower value 1
